In the supplement of paper PMC6411743:
± gives the standard deviation of the averaged measurements. Targets with the largest changes are over-represented here; the source holds about 6,200 in all.

Key:
Assay in all cases: NP40-soluble protein abundance relative to vehicle (solubility fold change) (ratio); higher = more soluble protein in presence of AMP-PNP
A0A087WUT6|O60841 = molecular target: T1, A0A087WUT6|O60841 (UniProt O60841)
T1 sequence (whole entry): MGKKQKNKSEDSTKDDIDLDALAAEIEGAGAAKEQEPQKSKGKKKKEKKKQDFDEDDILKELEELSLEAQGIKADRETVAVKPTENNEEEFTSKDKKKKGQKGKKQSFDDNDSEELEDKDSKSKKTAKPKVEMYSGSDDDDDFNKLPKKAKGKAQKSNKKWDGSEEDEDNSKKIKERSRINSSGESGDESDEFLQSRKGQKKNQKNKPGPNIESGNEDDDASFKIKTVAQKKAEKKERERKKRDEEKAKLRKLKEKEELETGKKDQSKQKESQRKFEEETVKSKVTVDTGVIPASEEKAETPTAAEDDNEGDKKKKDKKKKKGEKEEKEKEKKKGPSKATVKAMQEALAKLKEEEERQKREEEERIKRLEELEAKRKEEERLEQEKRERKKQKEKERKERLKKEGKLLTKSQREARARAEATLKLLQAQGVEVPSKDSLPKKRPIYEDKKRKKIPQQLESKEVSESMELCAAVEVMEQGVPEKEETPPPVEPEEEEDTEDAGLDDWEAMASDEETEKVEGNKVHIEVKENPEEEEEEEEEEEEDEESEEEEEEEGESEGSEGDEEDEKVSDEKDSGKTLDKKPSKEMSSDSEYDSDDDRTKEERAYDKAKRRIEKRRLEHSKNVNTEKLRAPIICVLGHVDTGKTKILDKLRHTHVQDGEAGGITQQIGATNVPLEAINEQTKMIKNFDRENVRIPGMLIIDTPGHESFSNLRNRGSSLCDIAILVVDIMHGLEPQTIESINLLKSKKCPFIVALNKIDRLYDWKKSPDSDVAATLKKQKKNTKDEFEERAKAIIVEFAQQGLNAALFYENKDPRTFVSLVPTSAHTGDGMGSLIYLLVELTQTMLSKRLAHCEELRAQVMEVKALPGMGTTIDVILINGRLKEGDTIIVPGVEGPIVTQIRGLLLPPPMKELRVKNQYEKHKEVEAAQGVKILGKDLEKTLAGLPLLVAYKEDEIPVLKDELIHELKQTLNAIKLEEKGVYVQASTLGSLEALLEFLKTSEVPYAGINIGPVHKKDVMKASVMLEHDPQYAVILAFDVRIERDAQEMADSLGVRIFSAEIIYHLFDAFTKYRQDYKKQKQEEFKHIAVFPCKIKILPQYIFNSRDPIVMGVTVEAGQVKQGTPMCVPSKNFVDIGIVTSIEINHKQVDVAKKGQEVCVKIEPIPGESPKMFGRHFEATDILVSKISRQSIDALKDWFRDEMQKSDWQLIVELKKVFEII
How it was run: (§1)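 Crude Jurkat lysate, prepared by Dounce homogenisation, was exposed to eight concentrations from 0.1 to 10 mM for 10 min at room temperature and then 3 min at 37 °C. Solubilisation used 0.8% NP40 with benzonase for 60 min at 4 °C, followed by ultracentrifugation and TMT labelling of the supernatant for LC-MS/MS. After vsn normalisation of intensities, each value is the fold change against the detergent-processed vehicle within each replicate, across three independent experiments.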

[1] = molecular target: T2, A0A087WUU7|Q96GX5|Q96GX5-3|Q96GX5-2 (UniProt Q96GX5)
T2 sequence (whole entry): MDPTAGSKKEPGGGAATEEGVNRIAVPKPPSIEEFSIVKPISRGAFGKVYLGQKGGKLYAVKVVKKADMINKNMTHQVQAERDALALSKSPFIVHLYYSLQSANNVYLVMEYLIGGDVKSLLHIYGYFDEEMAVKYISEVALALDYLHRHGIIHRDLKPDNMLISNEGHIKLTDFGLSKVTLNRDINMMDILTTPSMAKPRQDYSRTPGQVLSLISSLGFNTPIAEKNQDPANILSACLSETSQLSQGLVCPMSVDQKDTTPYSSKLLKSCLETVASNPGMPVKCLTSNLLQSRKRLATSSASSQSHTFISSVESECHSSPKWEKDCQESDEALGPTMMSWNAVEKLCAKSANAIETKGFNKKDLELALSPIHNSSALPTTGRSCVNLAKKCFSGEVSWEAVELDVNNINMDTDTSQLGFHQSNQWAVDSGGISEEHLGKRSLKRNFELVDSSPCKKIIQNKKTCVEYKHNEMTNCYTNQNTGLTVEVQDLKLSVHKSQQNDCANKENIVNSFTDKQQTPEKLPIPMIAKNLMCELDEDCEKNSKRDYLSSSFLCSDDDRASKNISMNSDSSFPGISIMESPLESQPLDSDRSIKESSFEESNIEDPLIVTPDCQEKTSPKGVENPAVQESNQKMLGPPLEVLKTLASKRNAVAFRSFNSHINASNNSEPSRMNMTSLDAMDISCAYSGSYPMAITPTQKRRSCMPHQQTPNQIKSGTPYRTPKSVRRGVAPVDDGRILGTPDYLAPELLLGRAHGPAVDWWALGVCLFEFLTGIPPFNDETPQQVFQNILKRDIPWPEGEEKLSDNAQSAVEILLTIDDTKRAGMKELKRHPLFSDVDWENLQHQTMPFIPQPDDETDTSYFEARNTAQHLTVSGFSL
How it was run: as §1

[2] = molecular target: T3, A0A087WV73|P46087|P46087-2|P46087-4 (UniProt P46087)
T3 sequence (whole entry): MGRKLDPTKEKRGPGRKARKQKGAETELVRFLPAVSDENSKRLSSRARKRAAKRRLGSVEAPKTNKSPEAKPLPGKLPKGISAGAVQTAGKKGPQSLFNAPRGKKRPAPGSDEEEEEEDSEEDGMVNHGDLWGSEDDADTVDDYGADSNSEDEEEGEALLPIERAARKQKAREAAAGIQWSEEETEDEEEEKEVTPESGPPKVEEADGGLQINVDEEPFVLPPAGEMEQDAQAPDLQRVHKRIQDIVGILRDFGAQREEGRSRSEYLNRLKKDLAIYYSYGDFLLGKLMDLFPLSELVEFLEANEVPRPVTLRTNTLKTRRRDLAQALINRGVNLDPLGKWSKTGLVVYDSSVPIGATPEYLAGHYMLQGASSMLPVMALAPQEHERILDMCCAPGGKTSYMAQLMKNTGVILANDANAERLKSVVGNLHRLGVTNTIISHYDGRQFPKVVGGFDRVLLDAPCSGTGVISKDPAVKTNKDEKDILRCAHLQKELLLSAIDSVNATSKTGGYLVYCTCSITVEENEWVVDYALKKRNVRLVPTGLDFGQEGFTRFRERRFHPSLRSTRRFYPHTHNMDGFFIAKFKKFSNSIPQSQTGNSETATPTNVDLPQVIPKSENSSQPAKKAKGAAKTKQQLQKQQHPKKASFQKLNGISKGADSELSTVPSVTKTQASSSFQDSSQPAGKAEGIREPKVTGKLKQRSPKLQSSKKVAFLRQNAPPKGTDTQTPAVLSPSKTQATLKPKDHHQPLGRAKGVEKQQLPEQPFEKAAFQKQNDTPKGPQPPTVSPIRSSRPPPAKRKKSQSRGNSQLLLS
How it was run: as §1

A0A087WW88|Q9UQN3 = A0A087WW88|Q9UQN3 (UniProt Q9UQN3)
Sequence of A0A087WW88|Q9UQN3 (Q9UQN3 whole entry, one chain of several): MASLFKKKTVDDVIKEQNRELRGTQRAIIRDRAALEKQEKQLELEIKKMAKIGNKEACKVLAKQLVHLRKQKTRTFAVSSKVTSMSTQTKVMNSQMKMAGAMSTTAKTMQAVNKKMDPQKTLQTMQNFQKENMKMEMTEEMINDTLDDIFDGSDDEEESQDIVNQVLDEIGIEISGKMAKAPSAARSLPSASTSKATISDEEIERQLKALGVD
How it was run: as §1

A0A087WWS1|Q96FV9 = molecular target: T4, A0A087WWS1|Q96FV9 (UniProt Q96FV9)
T4 sequence (whole entry): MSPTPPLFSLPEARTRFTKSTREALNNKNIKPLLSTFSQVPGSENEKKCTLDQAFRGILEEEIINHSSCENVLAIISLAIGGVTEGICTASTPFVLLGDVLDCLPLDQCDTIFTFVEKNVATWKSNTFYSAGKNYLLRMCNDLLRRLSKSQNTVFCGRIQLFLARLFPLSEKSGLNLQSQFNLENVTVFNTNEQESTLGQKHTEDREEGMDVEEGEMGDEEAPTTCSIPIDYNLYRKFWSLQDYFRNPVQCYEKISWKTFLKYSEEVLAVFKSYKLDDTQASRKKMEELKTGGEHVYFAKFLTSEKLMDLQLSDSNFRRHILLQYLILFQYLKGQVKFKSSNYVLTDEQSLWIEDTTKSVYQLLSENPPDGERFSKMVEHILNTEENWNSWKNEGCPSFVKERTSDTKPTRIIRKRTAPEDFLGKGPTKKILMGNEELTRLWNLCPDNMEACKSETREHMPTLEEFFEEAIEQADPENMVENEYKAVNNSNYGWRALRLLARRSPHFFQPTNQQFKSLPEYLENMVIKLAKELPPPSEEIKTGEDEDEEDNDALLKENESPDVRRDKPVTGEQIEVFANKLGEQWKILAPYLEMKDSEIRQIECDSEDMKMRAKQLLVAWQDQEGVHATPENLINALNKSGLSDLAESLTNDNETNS
How it was run: as §1

For Nc1ncnc2c1ncn2[C@@H]1O[C@H](COP(=O)(O)OP(=O)(O)NP(=O)(O)O)[C@@H](O)[C@H]1O [adenylyl imidodiphosphate], which NP40-soluble protein abundance (A0A087WUT6|O60841; concentration: 6mM) is on record?
The NP40-soluble protein abundance was 1.01 ± 0.033.

What about the NP40-soluble protein abundance (A0A087WUT6|O60841; concentration: 8mM) of the same compound?
Its NP40-soluble protein abundance is 1.004 ± 0.0073.

And the NP40-soluble protein abundance (A0A087WUT6|O60841; concentration: 10mM)?
The NP40-soluble protein abundance was 0.997 ± 0.035.

And the NP40-soluble protein abundance ([1]; concentration: 1mM)?
The NP40-soluble protein abundance was 1.01 ± 0.02.

And the NP40-soluble protein abundance ([1]; concentration: 2mM)?
Its NP40-soluble protein abundance is 1.07 ± 0.036.

What about the NP40-soluble protein abundance ([1]; concentration: 4mM) of the same compound?
Its NP40-soluble protein abundance is 1.01 ± 0.044.

What about the NP40-soluble protein abundance ([1]; concentration: 6mM) of the same compound?
Its NP40-soluble protein abundance is 0.976 ± 0.023.

And the NP40-soluble protein abundance ([1]; concentration: 8mM)?
The NP40-soluble protein abundance was 0.967 ± 0.011.

And the NP40-soluble protein abundance ([1]; concentration: 10mM)?
The NP40-soluble protein abundance was 0.991 ± 0.04.

What about the NP40-soluble protein abundance ([2]; concentration: 1mM) of the same compound?
Its NP40-soluble protein abundance is 1.04 ± 0.038.

And the NP40-soluble protein abundance ([2]; concentration: 2mM)?
Its NP40-soluble protein abundance is 1.12 ± 0.068.

And the NP40-soluble protein abundance ([2]; concentration: 4mM)?
The NP40-soluble protein abundance was 1.17 ± 0.05.

And the NP40-soluble protein abundance ([2]; concentration: 6mM)?
The NP40-soluble protein abundance was 1.28 ± 0.067.

What about the NP40-soluble protein abundance ([2]; concentration: 8mM) of the same compound?
Its NP40-soluble protein abundance is 1.34 ± 0.094.

What about the NP40-soluble protein abundance ([2]; concentration: 10mM) of the same compound?
The NP40-soluble protein abundance was 1.43 ± 0.093.

And the NP40-soluble protein abundance (A0A087WW88|Q9UQN3; concentration: 1mM)?
Its NP40-soluble protein abundance is 1.03 ± 0.024.

What about the NP40-soluble protein abundance (A0A087WW88|Q9UQN3; concentration: 2mM) of the same compound?
The NP40-soluble protein abundance was 1.03 ± 0.0098.

And the NP40-soluble protein abundance (A0A087WW88|Q9UQN3; concentration: 4mM)?
The NP40-soluble protein abundance was 1.03 ± 0.03.

What about the NP40-soluble protein abundance (A0A087WW88|Q9UQN3; concentration: 6mM) of the same compound?
Its NP40-soluble protein abundance is 1.04 ± 0.018.

What about the NP40-soluble protein abundance (A0A087WW88|Q9UQN3; concentration: 8mM) of the same compound?
Its NP40-soluble protein abundance is 1.03 ± 0.042.

And the NP40-soluble protein abundance (A0A087WW88|Q9UQN3; concentration: 10mM)?
The NP40-soluble protein abundance was 1.03 ± 0.014.

What about the NP40-soluble protein abundance (A0A087WWS1|Q96FV9; concentration: 1mM) of the same compound?
The NP40-soluble protein abundance was 1.35 ± 0.15.

What about the NP40-soluble protein abundance (A0A087WWS1|Q96FV9; concentration: 2mM) of the same compound?
The NP40-soluble protein abundance was 1.52 ± 0.22.

And the NP40-soluble protein abundance (A0A087WWS1|Q96FV9; concentration: 4mM)?
The NP40-soluble protein abundance was 1.64 ± 0.29.

And the NP40-soluble protein abundance (A0A087WWS1|Q96FV9; concentration: 6mM)?
The NP40-soluble protein abundance was 1.86 ± 0.46.

What about the NP40-soluble protein abundance (A0A087WWS1|Q96FV9; concentration: 8mM) of the same compound?
Its NP40-soluble protein abundance is 1.96 ± 0.56.

What about the NP40-soluble protein abundance (A0A087WWS1|Q96FV9; concentration: 10mM) of the same compound?
The NP40-soluble protein abundance was 2.2 ± 0.76.
